Reference: PubChem BioAssay (NCATS)
Inconclusive results are not listed. Where a call stands in place of a potency, no number is given. Calls of active or inactive are those of the source. Unless noted, calls come from the whole dose curve.

Key:
[1] = Validation screen for inhibitors of Lassa infection (AID 463096)
[2] = Validation screen for small molecules that induce DNA re-replication in MCF 10A normal breast cells (AID 463097; active = well fitted curve in the direction sought with a large enough effect; an effect the other way counts as inactive or inconclusive; note: potency is the fitted concentration of half-maximal effect; nearly all actives have a fitted effect of over 60% in size)
How it was run: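 Following 48 hr compound incubation (37 C, 5% CO2), MCF 10A cells receive Hoechst for 40 min at 37 C. Nuclei are then scanned (excitation 405 nm, emission 500-530 nm) for total fluorescence intensity.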

[3] = target: Tumor susceptibility gene 101 protein (Homo sapiens) (UniProt Q99816); test: qHTS Validation Assay for Iinhibitors of HIV-1 Budding by Blocking the Interaction of PTAP/TSG101 (AID 485342)
Tumor susceptibility gene 101 protein (Homo sapiens), sequence (Q99816 whole entry, looked up, the tested form may be a part): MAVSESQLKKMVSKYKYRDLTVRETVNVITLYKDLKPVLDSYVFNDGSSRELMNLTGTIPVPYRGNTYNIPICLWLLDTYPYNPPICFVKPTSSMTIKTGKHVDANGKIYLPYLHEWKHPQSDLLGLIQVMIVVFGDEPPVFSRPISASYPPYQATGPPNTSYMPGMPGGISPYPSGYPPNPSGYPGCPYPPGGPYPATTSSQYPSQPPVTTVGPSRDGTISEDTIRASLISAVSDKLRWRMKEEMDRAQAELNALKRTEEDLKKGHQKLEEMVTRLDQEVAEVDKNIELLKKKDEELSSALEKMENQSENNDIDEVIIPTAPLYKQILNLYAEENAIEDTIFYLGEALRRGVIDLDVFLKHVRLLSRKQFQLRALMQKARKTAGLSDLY
How it was run: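 Compound wells held the Tsg101 binding domain (10 uM) and a FITC-conjugated PTAP peptide (50 nM) in buffer at pH 7.5 containing 0.15 M NaCl and 0.01% Tween 20; polarization was recorded after 20 min, r.t.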

[4] = Quantitative high throughput screen for delayed death inhibitors of the malarial parasite plastid, 96 hour incubation (AID 488745; active = well fitted curve in the direction sought with a large enough effect; an effect the other way counts as inactive or inconclusive; note: potency is the fitted concentration of half-maximal effect; nearly all actives have a fitted effect of over 70% in size)
How it was run: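 Two-generation (96 h) exposure of luciferase-reporter P. falciparum in erythrocytes, 2% hematocrit, 0.1% parasitemia final, 37 C, 5% CO2, RPMI 1640 with 0.5% Albumax. Growth inhibition scored by reduced luminescence.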

[5] = Quantitative high throughput screen for delayed death inhibitors of the malarial parasite plastid, 48 hour incubation (AID 488752; active = well fitted curve in the direction sought with a large enough effect; an effect the other way counts as inactive or inconclusive; note: potency is the fitted concentration of half-maximal effect; nearly all actives have a fitted effect of over 65% in size)
How it was run: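 Cultures: infected erythrocytes at final 2% hematocrit and 0.1% parasitemia in Albumax-supplemented RPMI. Parasites express integrated firefly luciferase. Incubation with compound lasts 48 h before luminescent detection of remaining reporter activity.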

With `CN(C)CCC(c1ccccc1)c1ccccn1` (stereo not given) as the compound, how does the Potency [1] read?
The Potency was “inactive”.

Which Potency [1] does the source give for `CC(C)COCC(CN(Cc1ccccc1)c1ccccc1)N1CCCC1` (stereo not given) here?
The Potency was “inactive”.

Which Potency [1] does the source give for `CC(C)NCC(O)COc1ccc(COCCOC(C)C)cc1` (stereo not given) here?
The Potency was “inactive”.

With `COc1ccccc1N1CCN(CCCNc2cc(=O)n(C)c(=O)n2C)CC1` as the compound, how does the Potency [1] read?
Its Potency is “inactive”.

Which Potency [1] does the source give for `CCCCNc1cc(C(=O)O)cc(S(N)(=O)=O)c1Oc1ccccc1` here?
The Potency was “inactive”.

With `Cc1ccc(/C(=C\CN2CCCC2)c2ccccn2)cc1` as the compound, how does the Potency [1] read?
Its Potency is “inactive”.

For `CCOC(=O)C(C)(C)Oc1ccc(Cl)cc1`, which Potency [1] is on record?
Its Potency is “inactive”.

For `CN(C(=O)CCCOc1ccc2[nH]c(=O)ccc2c1)C1CCCCC1`, which Potency [1] is on record?
The Potency was “inactive”.

Which Potency [1] does the source give for `O=C(O)CN(CCOCCOCCN(CC(=O)O)CC(=O)O)CC(=O)O` here?
The Potency was “inactive”.

For `Cn1cnc2c1c(=O)[nH]c(=O)n2C`, which Potency [1] is on record?
Its Potency is “inactive”.

Which Potency [1] does the source give for `Clc1ccc(Cn2c(CN3CCCC3)nc3ccccc32)cc1` here?
Its Potency is “inactive”.

With `Nc1c2c(nc3ccccc13)CCCC2O` (stereo not given) as the compound, how does the Potency [1] read?
Its Potency is “inactive”.

With `CN(C)CCN(Cc1cccs1)c1ccccn1` as the compound, how does the Potency [1] read?
Its Potency is “inactive”.

With `COC(=O)[C@@H](N)Cc1ccc(O)c(O)c1` as the compound, how does the Potency [1] read?
The Potency was “inactive”.

For `Cn1c(=O)c2c(ncn2C)n(C)c1=O`, which Potency [1] is on record?
Its Potency is “inactive”.

Which Potency [1] does the source give for `c1cnc(N2CCN(Cc3ccc4c(c3)OCO4)CC2)nc1` here?
Its Potency is “inactive”.

Which Potency [1] does the source give for `C[N+](C)(C)CCOC(=O)CCC(=O)OCC[N+](C)(C)C` here?
The Potency was “inactive”.

With `N[C@@H](Cc1c[nH]c2ccc(O)cc12)C(=O)O` as the compound, how does the Potency [1] read?
Its Potency is “inactive”.

Which Potency [1] does the source give for `Cc1ccc(N(CC2=NCCN2)c2cccc(O)c2)cc1` here?
Its Potency is “inactive”.

With `C[C@]12C=CC(=O)C=C1CC[C@H]1[C@@H]3C[C@@H](O)[C@](O)(C(=O)CO)[C@@]3(C)C[C@H](O)[C@@]12F` as the compound, how does the Potency [1] read?
Its Potency is “inactive”.

Which Potency [1] does the source give for `CCc1cccc2c3c([nH]c12)C(CC)(CC(=O)O)OCC3` (stereo not given) here?
The Potency was “inactive”.

Which Potency [1] does the source give for `Cc1cc(C(C)(C)C)c(O)c(C)c1CC1=NCCN1` here?
Its Potency is “inactive”.

Which Potency [1] does the source give for `C[C@]12CCC(=O)C=C1CC[C@@H]1[C@@H]2C(=O)C[C@@]2(C)[C@H]1CC[C@]2(O)C(=O)CO` here?
Its Potency is “inactive”.

With `Cc1cc(C(C)(C)C)cc(C)c1CC1=NCCN1` as the compound, how does the Potency [1] read?
The Potency was “inactive”.

Which Potency [1] does the source give for `CC1=C(CC(=O)O)c2cc(F)ccc2/C1=C\c1ccc(S(C)(=O)=O)cc1` here?
The Potency was “inactive”.

Which Potency [1] does the source give for `CCCn1cnc2c1c(=O)n(CCCCC(C)=O)c(=O)n2C` here?
The Potency was “inactive”.

With `OCc1cc(C(O)CNCCCCCCOCCCCc2ccccc2)ccc1O` (stereo not given) as the compound, how does the Potency [1] read?
The Potency was “inactive”.

Which Potency [1] does the source give for `CC(=O)OCC1=C(C(=O)O)N2C(=O)[C@@H](NC(=O)CSc3ccncc3)[C@H]2SC1` here?
The Potency was “inactive”.

For `c1cc(CN2CCCCC2)cc(OCCCNc2nc3ccccc3s2)c1`, which Potency [1] is on record?
The Potency was “inactive”.

For `O=C(CCNNC(=O)c1ccncc1)NCc1ccccc1`, which Potency [1] is on record?
The Potency was “inactive”.

Which Potency [1] does the source give for `NS(=O)(=O)c1cc2c(cc1Cl)NCNS2(=O)=O` here?
The Potency was “inactive”.

For `COC(=O)C1=C(C)NC(C)=C(C(=O)OC)C1c1ccccc1[N+](=O)[O-]`, which Potency [2] is on record?
Its Potency is 12.6 µM (active).

For `CCOC(=O)Nc1ccc(NCc2ccc(F)cc2)nc1N`, which outcome [3] is on record?
The outcome was “inactive”.

For `O=C1NCN(c2ccccc2)C12CCN(CCCC(c1ccc(F)cc1)c1ccc(F)cc1)CC2`, which Potency [4] is on record?
Its Potency is 3.7 µM (active).

What about the Potency [5] of the same compound?
The Potency was 9.28 µM (active).
